Records with an inconclusive call do not appear. The source made the active and inactive calls.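 The calls were made as follows, unless noted: active = normalized viability below 100% at a tested concentration; inactive = the rest.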
Experiments:
[1] = ovarian cancer cell viability with rucaparib, profiling panel, oncology-focused library, rucaparib conditional (AID 1508598); details: patient-derived ovarian cancer cells, CellTiter-Glo viability, 144 h, stronger effect = lower value
[2] = growth inhibition of DIPG glioma cells, dose response, cell-based, SU-DIPG-XVII, MIPE5.0, CellTiter-Glo, qHTS (AID 1347060; cut-off not given, nearly all actives have AC50 up to about 26 µM;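 as to AC50: cells exposed to compound for 48 hours before viability readout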); details: SU-DIPG-XVII viability, CellTiter-Glo ATP luminescence
[3] = growth inhibition of DIPG glioma cells, dose response, cell-based, JHH-DIPG-1, MIPE4.0, CellTiter-Glo, qHTS (AID 1347062; cut-off not given, nearly all actives have AC50 up to about 27 µM;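 as to AC50: cells exposed to compound for two days before readout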); details: JHH-DIPG-1 viability, CellTiter-Glo ATP luminescence
[4] = viability loss in pontine glioma line – cell-based, SU-DIPG-XXV, MIPE5.0, CellTiter-Glo, qHTS, dose response (AID 1347065; cut-off not given, nearly all actives have AC50 up to about 26 µM;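 also: cells exposed to compound for 48 hours before ATP readout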); details: CellTiter-Glo ATP luminescence
[5] = SU-DIPG-VI glioma cell viability, MIPE4.0 library, CellTiter-Glo luminescence, qHTS (AID 1347066; cut-off not given, nearly all actives have AC50 up to about 30 µM;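 also: cells exposed to compound for 48 hours before readout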); details: CellTiter-Glo ATP luminescence
[6] = SU-DIPG-XXV glioma cell viability, MIPE5.0 library, qHTS (AID 1347068; cut-off not given, nearly all actives have IC50 up to about 30 µM;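 as to IC50: cells exposed to compound for 48 hours before viability readout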)
[7] = modifiers of HSF1 nuclear foci, imaging, Selleck Cancer Library (AID 1347162; in the data active = plate-normalised HSF1 focus index below about 0.46); details: human cells, at 10 µM; SSMD: measured here: HSF1 foci SSMD mean; cell count: measured here: cell number; plate-normalised HSF1 focus index: stronger effect = lower value
[8] = growth inhibition of DIPG glioma cells, dose response, cell-based, SU-DIPG-XIII, MIPE5.0, CellTiter-Glo, qHTS (AID 1347064; cut-off not given, nearly all actives have AC50 up to about 23 µM;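 as to AC50: cells exposed to compound for 48 hours before the viability read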); details: SU-DIPG-XIII viability, CellTiter-Glo ATP luminescence
[9] = JHH-DIPG-1 glioma cell viability, MIPE5.0 library, CellTiter-Glo luminescence, qHTS (AID 1347067; cut-off not given, nearly all actives have AC50 up to about 26 µM;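 also: cells exposed to compound for 48 hours before readout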); details: JHH-DIPG-1 glioma viability, CellTiter-Glo ATP luminescence
[10] = sensitizers of A549 cells to miR-34 induction, primary screen, imaging, A549 dox-inducible miR-34, nuclei and caspase counts (AID 1347080;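 active = compounds whose cell count with miR-34 switched on is under 0.7 times the count with it off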); details: A549 miR-34 inducible, Hoechst nuclei count, 48 h
[11] = survival rescue of mitochondrial mutant cells in low glucose, primary screen, MELAS cybrids, Rieske KO mouse fibroblasts, CellTiter-Glo (AID 1508586;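 active = mean z-score across replicates of 1.96 or higher in either the MELAS or the Rieske mutant cell line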;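 also: z relative to plate mean and SD of compound and empty wells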)
[12] = at 0.0195 µM, OCI-P5x cells, without rucaparib
[13] = at 0.0781 µM, OCI-C5x cells, with rucaparib 10 µM, 100% = cells with rucaparib alone
[14] = at 0.0781 µM, OCI-C5x cells, without rucaparib
[15] = at 0.0781 µM, OCI-P5x cells, with rucaparib 20 µM, 100% = cells with rucaparib alone
[16] = at 0.0781 µM, OCI-P5x cells, without rucaparib
[17] = at 0.313 µM, OCI-C5x cells, with rucaparib 10 µM, 100% = cells with rucaparib alone
[18] = at 0.313 µM, OCI-C5x cells, without rucaparib
[19] = at 0.313 µM, OCI-P5x cells, with rucaparib 20 µM, 100% = cells with rucaparib alone
[20] = at 0.313 µM, OCI-P5x cells, without rucaparib
[21] = at 1.25 µM, OCI-C5x cells, with rucaparib 10 µM, 100% = cells with rucaparib alone
[22] = at 1.25 µM, OCI-C5x cells, without rucaparib
[23] = at 1.25 µM, OCI-P5x cells, with rucaparib 20 µM, 100% = cells with rucaparib alone
[24] = at 1.25 µM, OCI-P5x cells, without rucaparib
[25] = at 5 µM, OCI-C5x cells, with rucaparib 10 µM, 100% = cells with rucaparib alone
[26] = at 5 µM, OCI-C5x cells, without rucaparib
[27] = at 5 µM, OCI-P5x cells, with rucaparib 20 µM, 100% = cells with rucaparib alone
[28] = at 5 µM, OCI-P5x cells, without rucaparib
[29] = stronger effect = lower value, cell number ratio, induced over uninduced
[30] = measured here: relative caspase fold change +Dox/-Dox
[31] = measured here: total cells with miR-34 induction, stronger effect = lower value
[32] = measured here: total cells without miR-34 induction
[33] = MELAS cybrid survival, CellTiter-Glo 48 h, stronger effect = higher value
[34] = Rieske KO mouse fibroblast survival, CellTiter-Glo 72 h

O=C(O)c1ccc2c(c1)nc(Nc1cccc(Cl)c1)c1ccncc12
viability [1, 12]: 115% (inactive) | viability [1, 13]: 99.7% (active) | viability [1, 14]: 116% (inactive) | viability [1, 15]: 98.9% (active) | viability [1, 16]: 110% (inactive) | viability [1, 17]: 96.1% (active) | viability [1, 18]: 115% (inactive) | viability [1, 19]: 94.3% (active) | viability [1, 20]: 107% (inactive) | viability [1, 21]: 68.3% (active) | viability [1, 22]: 91.5% (active) | viability [1, 23]: 74.7% (active) | viability [1, 24]: 89.4% (active) | viability [1, 25]: 43.6% (active) | viability [1, 26]: 88.1% (active) | viability [1, 27]: 33.3% (active) | viability [1, 28]: 35.6% (active)

CN(C)c1ccccc1CN1CCCN(Cc2ccccc2N(C)C)C1c1ccncc1
AC50 [2]: 26.3 µM (active) | AC50 [3]: 20.9 µM (active) | outcome [4]: inactive | outcome [5]: inactive | outcome [6]: inactive | SSMD [7]: 1.08 | cell count [7]: 6990 | plate-normalised HSF1 focus index [7]: 1.07 (inactive)

CCC(C)SSc1ncc[nH]1 (stereo not given)
AC50 [2]: 14.8 µM (active) | AC50 [3]: 23.5 µM (active) | AC50 [4]: 11.8 µM (active) | AC50 [5]: 26.4 µM (active)

C=CC[N+]1([C@H]2C[C@H]3[C@@H]4CC[C@H]5C[C@H](O)[C@@H](N6CCOCC6)C[C@]5(C)[C@H]4CC[C@]3(C)[C@H]2OC(C)=O)CCCC1
outcome [2]: inactive | outcome [3]: inactive | outcome [8]: inactive | outcome [9]: inactive | outcome [6]: inactive | fold change [10, 29]: 0.847 (inactive) | fold change [10, 30]: 1.54 | cell count [10, 31]: 9100 | cell count [10, 32]: 10700 | z-score [11, 33]: 0.124 (inactive) | z-score [11, 34]: -0.444

O=C(Nc1ccccc1)Nc1ccc(-c2ccc(C(=O)[C@@H]3CCC[C@H]3C(=O)O)cc2)cc1
outcome [2]: inactive | outcome [3]: inactive | outcome [4]: inactive | outcome [5]: inactive | outcome [9]: inactive | outcome [6]: inactive

O=S(=O)(O)c1ccc2cc(N=Nc3cc(S(=O)(=O)O)c4cccnc4c3O)ccc2c1
outcome [2]: inactive | outcome [3]: inactive | outcome [8]: inactive | outcome [4]: inactive | outcome [5]: inactive | outcome [9]: inactive | outcome [6]: inactive

CC[C@]12C=CCN3CC[C@@]4(c5cc([C@@]6(C(=O)OC)C[C@H]7C[C@@H](C(C)(F)F)CN(Cc8c6[nH]c6ccccc86)C7)c(OC)cc5N(C)[C@H]4[C@@](O)(C(=O)OC)[C@@H]1OC(C)=O)[C@@H]32
AC50 [2]: 0.0783 µM (active) | AC50 [3]: 0.469 µM (active) | AC50 [8]: 1.75 µM (active) | AC50 [4]: 0.111 µM (active) | AC50 [5]: 8.33 µM (active) | AC50 [9]: 0.312 µM (active) | IC50 [6]: 0.35 µM (active)

COc1cc(N2CCC(N3CCN(C)CC3)CC2)ccc1Nc1ncc(Cl)c(Nc2ccccc2S(=O)(=O)C(C)C)n1
AC50 [2]: 0.372 µM (active) | AC50 [3]: 18.7 µM (active) | AC50 [8]: 0.661 µM (active) | AC50 [4]: 0.59 µM (active) | AC50 [9]: 1.05 µM (active) | IC50 [6]: 2.35 µM (active) | SSMD [7]: 1.02 | cell count [7]: 6520 | plate-normalised HSF1 focus index [7]: 1.07 (inactive)

CN[C@H]1CCc2cc(OC)c(OC)c(OC)c2-c2ccc(OC)c(=O)cc21
AC50 [2]: 0.105 µM (active) | AC50 [3]: 0.0148 µM (active) | AC50 [8]: 0.132 µM (active) | AC50 [4]: 0.166 µM (active) | AC50 [9]: 0.148 µM (active) | IC50 [6]: 0.148 µM (active)

COc1cc(N2CCC(N3CCN(C)CC3)CC2)ccc1Nc1ncnc(Nc2ccccc2S(=O)(=O)C(C)C)n1
AC50 [2]: 6.61 µM (active) | AC50 [3]: 14.8 µM (active) | AC50 [8]: 5.25 µM (active) | AC50 [4]: 3.72 µM (active) | AC50 [9]: 16.6 µM (active) | outcome [6]: inactive

COc1ccc(/C=C\c2cc(OC)c(OC)c(OC)c2)cc1NC(=O)[C@H](N)CO
AC50 [2]: 0.0833 µM (active) | AC50 [3]: 0.0209 µM (active) | AC50 [8]: 0.59 µM (active) | AC50 [4]: 0.148 µM (active) | AC50 [9]: 0.235 µM (active) | IC50 [6]: 0.332 µM (active)

CC(=O)c1c(C)c2cnc(Nc3ccc(N4CCNCC4)cn3)nc2n(C2CCCC2)c1=O
AC50 [2]: 23.5 µM (active) | AC50 [3]: 29.6 µM (active) | AC50 [8]: 20.9 µM (active) | AC50 [4]: 18.6 µM (active) | AC50 [9]: 20.9 µM (active) | outcome [6]: inactive | fold change [10, 29]: 0.86 (inactive) | fold change [10, 30]: 1.36 | cell count [10, 31]: 3100 | cell count [10, 32]: 3600 | SSMD [7]: -9.93 | cell count [7]: 5060 | plate-normalised HSF1 focus index [7]: 0.38 (inactive) | z-score [11, 33]: 0.0111 (inactive) | z-score [11, 34]: -0.48 | viability ([1]; at 0.000305 µM, OCI-C5x cells, with rucaparib 10 µM, 100% = cells with rucaparib alone): 132% (inactive) | viability ([1]; at 0.000305 µM, OCI-C5x cells, without rucaparib): 95.6% (active) | viability ([1]; at 0.000305 µM, OCI-P5x cells, with rucaparib 20 µM, 100% = cells with rucaparib alone): 93.8% (active) | viability ([1]; at 0.000305 µM, OCI-P5x cells, without rucaparib): 93.8% (active) | viability ([1]; at 0.00122 µM, OCI-C5x cells, with rucaparib 10 µM, 100% = cells with rucaparib alone): 119% (inactive) | viability ([1]; at 0.00122 µM, OCI-C5x cells, without rucaparib): 104% (inactive) | viability ([1]; at 0.00122 µM, OCI-P5x cells, with rucaparib 20 µM, 100% = cells with rucaparib alone): 94.1% (active) | viability ([1]; at 0.00122 µM, OCI-P5x cells, without rucaparib): 91.2% (active) | viability ([1]; at 0.00488 µM, OCI-C5x cells, with rucaparib 10 µM, 100% = cells with rucaparib alone): 119% (inactive) | viability ([1]; at 0.00488 µM, OCI-C5x cells, without rucaparib): 104% (inactive) | viability ([1]; at 0.00488 µM, OCI-P5x cells, with rucaparib 20 µM, 100% = cells with rucaparib alone): 95.4% (active) | viability ([1]; at 0.00488 µM, OCI-P5x cells, without rucaparib): 100% (inactive) | viability ([1]; at 0.0195 µM, OCI-C5x cells, with rucaparib 10 µM, 100% = cells with rucaparib alone): 122% (inactive) | viability ([1]; at 0.0195 µM, OCI-C5x cells, without rucaparib): 116% (inactive) | viability ([1]; at 0.0195 µM, OCI-P5x cells, with rucaparib 20 µM, 100% = cells with rucaparib alone): 95% (active) | viability [1, 12]: 94.4% (active) | viability [1, 13]: 115% (inactive) | viability [1, 14]: 118% (inactive) | viability [1, 15]: 96.9% (active) | viability [1, 16]: 103% (inactive) | viability [1, 17]: 111% (inactive) | viability [1, 18]: 126% (inactive) | viability [1, 19]: 99.2% (active) | viability [1, 20]: 98.7% (active) | viability [1, 21]: 115% (inactive) | viability [1, 22]: 133% (inactive) | viability [1, 23]: 97.6% (active) | viability [1, 24]: 99.7% (active) | viability [1, 25]: 114% (inactive) | viability [1, 26]: 139% (inactive) | viability [1, 27]: 103% (inactive) | viability [1, 28]: 97.9% (active)

C[C@@H]1CN(Cc2ccc(F)cc2)[C@@H](C)CN1C(=O)c1cc2c(C(=O)C(=O)N(C)C)cn(C)c2cc1Cl
outcome [2]: inactive | outcome [3]: inactive | outcome [8]: inactive | outcome [6]: inactive

Cc1ccc(CN2CCNCC2)cc1NC(=O)CNc1ccc(F)c(F)c1
outcome [2]: inactive | outcome [3]: inactive | outcome [8]: inactive | outcome [4]: inactive | outcome [9]: inactive | outcome [6]: inactive

O=c1ncn2nc(Sc3ccc(F)cc3F)ccc2c1-c1c(Cl)cccc1Cl
outcome [2]: inactive | outcome [3]: inactive | outcome [8]: inactive | outcome [5]: inactive | outcome [9]: inactive | outcome [6]: inactive | fold change [10, 29]: 0.89 (inactive) | fold change [10, 30]: 1.87 | cell count [10, 31]: 6460 | cell count [10, 32]: 7250 | z-score [11, 33]: -0.528 (inactive) | z-score [11, 34]: 1.18

COc1cc2c(cc1OC)CC(=O)N(CCCN(C)C[C@H]1Cc3cc(OC)c(OC)cc31)CC2
outcome [2]: inactive | outcome [3]: inactive | outcome [8]: inactive | outcome [4]: inactive | outcome [5]: inactive | outcome [9]: inactive | outcome [6]: inactive

O=C(O)CCNc1cc(N2CCc3ccccc3CC2)nc(-c2ccccn2)n1
outcome [2]: inactive | outcome [3]: inactive | outcome [8]: inactive | outcome [4]: inactive | outcome [5]: inactive | outcome [9]: inactive | outcome [6]: inactive
